The source of these data is PMC5540273 (PLoS ONE, 2017).

Some test systems named below: SNRK; SRC; SRMS; SRPK1; SRPK2; SRPK3; STK16; STK33; STK35; STK36; STK39; SYK; SgK110; TAOK1; TAOK2; TAOK3; TBK1; TEC.
Conditions in all cases: concentration: 1 μM, replicates: in singlicate; n = 1
For another assay, the system named is T1, SNARK.
T1 construct: gene NUAK2

The subject of a further assay is T2, TAK1.
T2 construct: gene MAP3K7
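Further: KINOMEscan kinase panel screen.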

On to `Clc1ccc(-c2nn3ncccc3c2-c2ccnc(Nc3ccc4c(c3)OCCO4)n2)cc1` [GW829116], for which the “%Inh” value in the assay with SNARK is 0%; in the assay on SNRK, 0%; in the assay on SRC, 44%; with SRMS it was 13%; in the assay with SRPK1, 0%; in the assay on SRPK2 it was 0%. The “%Inh” value is 0% in the assay with SRPK3; 32% with STK16; 0% in the assay with STK33; 0% with STK35; 79% with STK36; 0% in the assay with STK39. Also, the “%Inh” value with SYK stood at 0%; with SgK110 it was 11%; in the assay with TAK1, 0%; in the assay on TAOK1 it was 0%; in the assay on TAOK2, 19%; with TAOK3, 0%. Besides, the “%Inh” value in the assay on TBK1 is listed as 19%; in the assay with TEC, 0%.

Consider `COc1cc(Nc2ncc3c(C)nc(-c4cc5ccccc5[nH]4)n3n2)cc(OC)c1OC` [GW869516], for which the “%Inh” value in the assay on SNARK worked out at 9%; with SNRK, 0%; in the assay with SRC it was 90.1%; in the assay with SRMS it was 13%; in the assay on SRPK1, 9%; in the assay on SRPK2 it was 6%. The “%Inh” value in the assay with SRPK3 was determined as 19%; in the assay with STK16, 86%; with STK33 it was 10%; in the assay with STK35, 0%; in the assay on STK36, 6%; in the assay with STK39 it was 0%. For the same compound, the “%Inh” value with SYK turned out to be 53%; in the assay on SgK110, 0%; in the assay with TAK1, 48%; in the assay on TAOK1 it was 0%; with TAOK2, 0%; in the assay with TAOK3, 0%. For the same compound, the “%Inh” value with TBK1 came to 58%; in the assay with TEC, 0%.

Turning to `O=C(NC1CCN(c2ccnc(Nc3ccc(F)cc3)n2)C1)c1cc2ccccc2s1` (centres unmarked) [GSK1379716], the “%Inh” value in the assay with SNARK worked out at 0%; in the assay with SNRK it was 0%; in the assay on SRC it was 1%; in the assay with SRMS, 0%; with SRPK1, 31%; in the assay on SRPK2, 37%. Also, the “%Inh” value in the assay on SRPK3 amounted to 4%; in the assay with STK16, 15%; in the assay with STK33 it was 0%; in the assay with STK35, 6%; in the assay on STK36 it was 0%; with STK39 it was 4%. Also, the “%Inh” value in the assay with SYK was 42%; in the assay with SgK110 it was 0%; in the assay with TAK1, 0%; in the assay on TAOK1, 0%; with TAOK2 it was 0%; in the assay with TAOK3 it was 0%. Besides, the “%Inh” value stood at 20% in the assay on TBK1 and 16% in the assay with TEC.

Consider `Nc1ncnc2c1nc(-c1ccccc1)n2-c1ccccc1` [SKF-97293], for which the “%Inh” value in the assay with SNARK is reported as 24%; with SNRK, 18%; in the assay with SRC it was 10%; in the assay on SRMS, 24%; in the assay with SRPK1, 0%; with SRPK2, 5%. The “%Inh” value with SRPK3 is recorded as 9%; in the assay with STK16 it was 0%; in the assay on STK33 it was 16%; with STK35, 0%; in the assay with STK36, 7%; in the assay with STK39, 0%. Further, the “%Inh” value in the assay with SYK was 6%; in the assay on SgK110, 0%; in the assay on TAK1 it was 35%; with TAOK1 it was 38%; in the assay with TAOK2, 6%; in the assay on TAOK3, 25%. Also, the “%Inh” value in the assay with TBK1 came out at 24%; in the assay with TEC it was 8%.

On to `Cn1cc(-c2ccc3c(c2)CCN3C(=O)Cc2cccc(Cl)c2)c2c(N)ncnc21` [GSK2606590], for which the “%Inh” value in the assay on SNARK is 18%; in the assay with SNRK, 0%; in the assay on SRC, 21%; in the assay on SRMS it was 0%; with SRPK1, 0%; with SRPK2, 0%. Also, the “%Inh” value with SRPK3 amounted to 11%; in the assay on STK16, 11%; in the assay on STK33 it was 0%; with STK35, 0%; in the assay with STK36, 0%; with STK39, 9%. The “%Inh” value in the assay with SYK is 38%; in the assay on SgK110, 0%; with TAK1, 42%; with TAOK1, 0%; in the assay with TAOK2 it was 0%; with TAOK3, 0%. The “%Inh” value in the assay on TBK1 is 27%; in the assay with TEC, 4%.

With `CN(C)Cc1ccc(-c2ccc3c(Nc4ccc(Oc5ccccn5)cc4)ccnc3c2)o1` [GW567148], the “%Inh” value in the assay on SNARK amounted to 12%; in the assay with SNRK, 0%; in the assay on SRC it was 36%; in the assay with SRMS, 94.5%; in the assay with SRPK1, 0%; with SRPK2, 0%. Besides, the “%Inh” value came to 0% in the assay with SRPK3; 0% in the assay on STK16; 55% with STK33; 66% with STK35; 0% with STK36; 0% in the assay with STK39. Moreover, the “%Inh” value in the assay with SYK stood at 0%; in the assay on SgK110, 0%; with TAK1 it was 23%; in the assay with TAOK1 it was 0%; in the assay with TAOK2, 0%; with TAOK3 it was 0%. The entries for the “%Inh” value in the assay on TBK1 and in the assay with TEC were 7% and 49%, respectively.

Consider `CSc1cccc2c(-c3ccncn3)c(-c3ccc(F)cc3)nn12` [GW514786], for which the “%Inh” value with SNARK worked out at 0%; with SNRK, 0%; in the assay on SRC, 1%; in the assay on SRMS it was 0%; in the assay on SRPK1, 0%; in the assay on SRPK2 it was 0%. Besides, the “%Inh” value in the assay on SRPK3 is given as 100%; with STK16, 3%; with STK33 it was 0%; with STK35, 0%; in the assay with STK36, 38%; in the assay on STK39, 10%. The “%Inh” value is on record as 42% in the assay with SYK; 0% in the assay with SgK110; 9% in the assay on TAK1; 0% in the assay on TAOK1; 0% with TAOK2; 0% in the assay with TAOK3. In addition, the “%Inh” value came to 8% with TBK1 and 0% in the assay on TEC.

As to `Nc1n[nH]c2cnc(-c3ccccc3)cc12` [SB-642124], the “%Inh” value with SNARK is 60%; in the assay on SNRK it was 0%; in the assay with SRC, 0%; in the assay with SRMS, 0%; in the assay with SRPK1 it was 22%; with SRPK2, 3%. Also, the “%Inh” value in the assay with SRPK3 is on record as 24%; with STK16 it was 45%; with STK33, 31%; in the assay on STK35 it was 0%; in the assay with STK36 it was 0%; in the assay with STK39, 0%. For the same compound, the “%Inh” value was found to be 0% in the assay with SYK; 50% with SgK110; 0% with TAK1; 51% with TAOK1; 9% in the assay with TAOK2; 7% in the assay with TAOK3. The “%Inh” value with TBK1 came to 1%; with TEC, 68%.

Consider `O=C(Nc1ccccc1F)NC1CCN(c2ccnc(Nc3ccc(F)cc3)n2)CC1` [GSK1379800], for which the “%Inh” value with SNARK is 0%; in the assay on SNRK it was 0%; in the assay on SRC it was 0%; in the assay on SRMS, 0%; in the assay with SRPK1, 11%; in the assay on SRPK2 it was 25%. Besides, the “%Inh” value in the assay with SRPK3 is given as 0%; with STK16 it was 16%; with STK33, 0%; in the assay on STK35, 0%; in the assay on STK36, 0%; with STK39, 0%. Moreover, the “%Inh” value with SYK, in the assay with SgK110, with TAK1, with TAOK1, in the assay on TAOK2 and in the assay with TAOK3 was 0% each time. In addition, the “%Inh” value in the assay on TBK1 stood at 8%; in the assay with TEC, 0%.

Turning to `FC(F)(F)c1ccc(/C=C/c2cncnc2Nc2ccc3[nH]c(Cc4ccccc4)nc3c2)cc1` [GW709199], the “%Inh” value in the assay with SNARK stood at 45%; with SNRK, 0%; in the assay on SRC it was 1%; with SRMS it was 0%; in the assay with SRPK1, 21%; in the assay with SRPK2, 56%. The “%Inh” value stood at 2% with SRPK3; 0% in the assay on STK16; 0% in the assay on STK33; 0% with STK35; 0% in the assay with STK36; 0% with STK39. In addition, the “%Inh” value is 10% in the assay on SYK; 9% in the assay with SgK110; 0% in the assay with TAK1; 0% in the assay with TAOK1; 0% in the assay on TAOK2; 0% in the assay with TAOK3. Moreover, the results for the “%Inh” value with TBK1 and with TEC were 36% and 14%, respectively.
